# Screens from PubChem BioAssay.
# Compounds with a hit are over-represented: about 0.4% of the library has one in this group of screens.
# GAA inh = inhibitors of human lysosomal alpha-glucosidase; P10253; purified human GAA, 4-MU-alpha-glucoside fluorescence; Potency, µM (highest dose often 76.9 µM), for the others: at the top dose activity change, negative = inhibition, hits mostly inhibitors; 0.005% of 200,000 active;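 further: potency means the concentration at half of the fitted maximal effect; plate controls were uninhibited enzyme wells for no effect and no-enzyme background for full effect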
#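 Human enzyme at 4 nM with 400 uM 4-methylumbelliferyl-alpha-D-pyranoside, citrate/phosphate buffer pH 5.0, 0.005% Tween-20, 20 min at room temperature. Compounds up to 77 uM. 4-MU fluorescence (Ex 365/Em 440) read after NaOH/glycine stop; AC50 from Hill fit.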
# GLA spleen mod = alpha-galactosidase A (human) modulation; P06280; human spleen homogenate, 4MU-alpha-Gal fluorescence, 40 min; Potency, µM (titrated, usually from 80 µM), for the others: at the top dose activity change, negative = inhibition, actives largely listed as inhibitors; 0.008% of 240,000 active; AID 2107;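 further: potency means the concentration at half of the fitted maximal effect; 0% = enzyme with vehicle and -100% = no enzyme basal signal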
#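 Inhibition or activation of alpha-galactosidase in human spleen homogenate is scored by 4-MU fluorescence after 40 min at 37C, pH 5.0, with 1 mM substrate. AC50s come from concentration-response fitted to the Hill equation.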
# aGlu spleen mod = inhibitors or activators of human alpha-glucosidase in spleen homogenate. human spleen homogenate, 4-MU-alpha-glucoside fluorescence. Potency, µM (titrated, usually from 79.9 µM), for inactives: at the top dose activity change, negative = inhibition, actives largely listed as inhibitors. P10253. 0.006% of 240,000 active;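 further: potency means the concentration at half of the fitted maximal effect; 0% = enzyme with vehicle and -100% = no enzyme basal signal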
#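 Compounds were titrated against alpha-glucosidase in spleen homogenate at pH 5.0, with 1 mM 4-methylumbelliferyl substrate for 40 min at 37 C. Reactions were quenched with pH 10 NaOH/glycine and fluorescence measured.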
# GAA glycogen = GAA glycogen-cleavage inhibition or activation | 0.38% of 300,000 active | recombinant GAA, glycogen substrate, Amplex Red glucose oxidase fluorescence | Potency, µM (doses to about 76.4 µM), for the others: at the top dose activity change, negative = inhibition, actives largely listed as inhibitors | P10253;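 further: potency means the concentration at half of the fitted maximal effect; 0% = full enzyme reaction and -100% = no-enzyme basal signal; the screen sought inhibitors and activators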
#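 qHTS, 1536-well; enzyme 4 nM final; cpd up to 77 uM; substrate bovine liver glycogen 30 ug; 50 mM citrate/phosphate pH 5.0, 0.01% Tween-20; 37 C, 40 min; Amplex Red detection 45 min RT; Hill fit → AC50.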
# GLA inh pH 4.5 = alpha-galactosidase A (human) inhibition, pH 4.5 | P06280 | purified enzyme, 4-MU-alpha-Gal fluorescence, pH 4.5 | activity change, negative = inhibition, % at 105 µM | 230,000 tested, under 10 active;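 further: 0% = full activity with enzyme and -100% = basal without enzyme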
# Target sequence (P06280 whole entry, looked up): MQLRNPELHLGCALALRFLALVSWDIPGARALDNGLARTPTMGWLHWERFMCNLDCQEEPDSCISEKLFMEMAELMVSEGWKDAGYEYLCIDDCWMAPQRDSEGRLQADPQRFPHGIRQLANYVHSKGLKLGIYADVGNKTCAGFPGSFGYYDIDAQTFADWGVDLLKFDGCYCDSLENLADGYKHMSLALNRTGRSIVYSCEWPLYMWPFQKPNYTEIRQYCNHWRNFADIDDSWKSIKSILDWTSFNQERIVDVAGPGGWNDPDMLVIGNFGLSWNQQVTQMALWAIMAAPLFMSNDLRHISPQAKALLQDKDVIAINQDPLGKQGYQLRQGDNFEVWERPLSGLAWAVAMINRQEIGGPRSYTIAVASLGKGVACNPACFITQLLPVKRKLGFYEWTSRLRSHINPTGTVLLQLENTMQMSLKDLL
# Starred values were filed as active, the others as inactive; ? = inconclusive; / = not tested or not shown; [ ] = another dose, or the depositor's remark. The call rests on the fitted dose curve; in most records, active means well fitted curve in the direction sought with a large enough effect; inconclusive means small, poorly fitted or top-dose-only effect, or another doubt; inactive means no such curve, though single readings can be large; an effect the other way counts as inactive or inconclusive.
SMILES,GAA inh,GLA spleen mod,aGlu spleen mod,GAA glycogen,GLA inh pH 4.5
O=c1c(-c2cccc(Cl)c2)nc2cncnc2n1Cc1ccc(F)cc1,/,-7%,9%,/,/
Cc1c(NC(=O)Nc2ccc(Cl)cc2Cl)c(=O)n(-c2ccccc2)n1C,6%,4%,0%,-9%,0
Cc1c(NCc2nc3ccccc3[nH]2)c(=O)n(-c2ccccc2)n1C,-3%,4%,1%,11µM*,-10
COc1ccc(/C=N/N=C(\N)c2nonc2N)cc1OC,-11%,13%,-7%,-21%,-6
COC(=O)C1=C(C)N(CC2CC2)C(=NCCN2CCOCC2)N[C@H]1c1ccccc1,/,/,/,19%[76.3 µM],/
COc1cccc(C(=O)NNC(=O)C(=O)Nc2cccc(Cl)c2C)c1,/,/,/,-5%,/
Cc1ccccc1OCCn1cc(/C(N)=N/O)c2ccccc21,-8%,-8%,-5%,32µM*,5
COc1cccc2c(SCC(=O)N/N=C/c3ccc(O)c(O)c3)cc(C)nc12,-9%,8%,8%,3.1µM*,-7
CC(=O)Nc1ccc(NC(=O)CN(c2ccccc2Cl)S(C)(=O)=O)cc1,-13%,8%,-1%,-5%,-1
COc1ccccc1N(O)C1CC(=O)N(c2ccc(F)cc2)C1=O (stereo not given),2%,2%,-5%,18µM*,10
Oc1ccc(-c2nc(-c3ccc(O)c(O)c3)cs2)cc1,-9%,6%,1%,11µM*,-2
Cc1c(N=CC=Nc2c(C)n(C)n(-c3ccccc3)c2=O)c(=O)n(-c2ccccc2)n1C,1%,16%,-3%,-25%,8
O=C(CN1CCN(c2ccccc2)CC1)NCc1ccc(F)cc1,/,/,/,-1%,/
N#Cc1c(/N=C/c2cc3ccccc3s2)sc2c1CCC2,-7%,4%,0%,-14%,8
Cc1c(N=Cc2ccco2)c(=O)n(-c2ccccc2)n1C,3%,-4%,-15%,10µM*,8
CSCCCNC(=O)c1ccccc1OC1CCN(S(C)(=O)=O)CC1,7%,9%,-5%,1%,-8
C[C@H](Cc1ccc(O)c(O)c1)[C@@H](C)Cc1ccc(O)c(O)c1,/,11µM*,-12%,/,-2
COc1ccc(-c2cnc(NCc3ccc(C)cc3)n2C)cc1,/,/,/,10µM*,/
COc1cc(NC(=O)c2ccc(NC3=NC4CS(=O)(=O)CC4S3)cc2)cc(OC)c1 (stereo not given),/,/,/,8%[76.3 µM],/
O=C(c1ccc(C(=O)N2CCN(c3ccccc3F)CC2)nc1)N1CCN(c2ccccc2F)CC1,/,-10%,-5%,3%,5
Cc1ccc2oc(=O)c(/C=C(\O)C(C)(C)C)nc2c1,-7%,10%,1%,6.3µM*,-3
COC(=O)c1[nH]c2ccc(C)cc2c1NS(=O)(=O)c1ccc(F)cc1,8%,8%,-5%,10µM*,8
O=C1CC(N2CCCCCC2)C(=O)N1c1ccc2c(c1)OCO2 (stereo not given),-8%,5%,5%,-1%,-2
Oc1ccc(-c2nc3cnccn3c2Nc2ccc3c(c2)OCCO3)cc1,3%[15.4 µM],-5%,-3%,16µM*,3
CCOC(=O)c1ccc(N2C(=O)CC(Nc3ccc(O)cc3)C2=O)cc1 (stereo not given),/,-4%,-6%,10µM*,7
SMILES,GAA inh,GLA spleen mod,aGlu spleen mod,GAA glycogen,GLA inh pH 4.5
COc1cc(/C=N/Nc2nc3ccccc3[nH]2)ccc1O,3%,7%,-19%,22µM*,6
COc1ccc(CNc2n[nH]c(NCc3ccc(OC)c(OC)c3)n2)cc1OC,2%,-3%,3%,22µM*,-1
CCOc1ccc(NCC(=O)Nc2ccc(Cl)cc2C)cc1,4%,-3%,2%,?,-4
O=S(=O)(Nc1ccccc1O)c1ccc(Cl)nc1,/,-2%,-3%,20µM*,-5
COC(=O)c1[nH]c2ccc(C)cc2c1NS(=O)(=O)c1ccc(F)c(C)c1,3%,11%,6%,18µM*,0
COc1ccc2c(c1)c(C(=O)N/N=C/c1ccc(Br)cc1)c(C)n2C,/,-1%,2%,-5%,3
NC(=O)CC(NC(=O)c1ccccc1)c1ccc(NC2CCCCC2)c([N+](=O)[O-])c1 (stereo not given),/,-7%,2%,4%,9
Cc1c(N=Cc2cccs2)c(=O)n(-c2ccccc2)n1C,-3%,12%,8%,25µM*,-11
CC(C)C(NS(=O)(=O)/C=C/c1ccccc1)C(=O)NCc1ccc(F)cc1 (stereo not given),/,/,/,8%,/
COc1cc(Cn2c(-c3ccc(O)c(OC)c3)nc3ccccc32)ccc1O,/,7%,4%,28µM*,1
Cc1ccc2oc(=O)c(/C=C(\O)c3ccco3)nc2c1,/,-2%,3%,?,-8
COc1cccc(CNS(=O)(=O)c2ccc(S(=O)(=O)N3CCCC3)cc2)c1,1%,2%,1%,5µM*,-13
CCOP(=O)(OCC)c1nc(-c2ccc(Cl)cc2Cl)oc1N1CCCCC1,2%,-15%,-9%,0%,-16
Cc1c(N/C=C(\Cl)C(=O)C(F)(F)F)c(=O)n(-c2ccccc2)n1C,-6%,3%,1%,32µM*,-2
CC(=O)Nc1ccc(Nc2nc(-c3sc(NC(C)=O)nc3C)cs2)cc1,/,/,/,-2%[76.3 µM],/
CC1(C)CC(=O)C(c2c[nH]c3ccccc23)C(=O)C1,5%,1%,-3%,10µM*,6
CC(=O)Nc1nonc1NC(C)=O,-10%,-3%,-5%,-4%,-1
Cc1c(Cl)c(C(=O)Nc2nc3ccccc3n2CCN2CCCCC2)nn1C,2%,-4%,-6%,14%,2
Cc1ccn2c(Nc3ccc(C(C)C)cc3)c(-c3cccnc3)nc2c1,/,/,/,16µM*,/
Cc1c(N=Cc2ccc(Cl)o2)c(=O)n(-c2ccccc2)n1C,-9%,5%,2%,4.5µM*,-24
O=[N+]([O-])c1ccc(Nc2nc(NCCO)nc(N3CCCC3)n2)cc1,-14%,-9%,-2%,23%,-9
COc1ccc(C(=O)NC(=S)N2CCCc3ccccc32)cc1OC,-10%,-5%,-8%,?,-10
O=C(c1ccccc1)N1CCN(c2ccc(NCc3ccc4c(c3)OCO4)cc2)CC1,-4%,-2%,-1%,28µM*,-3
Oc1ccccc1Nc1nc(NCc2ccco2)c2ccccc2n1,/,3%,-11%,11µM*,-11
Cc1ccc(NC(=S)NNC(=O)c2cn(C)nc2C)cc1,-3%,-12%,2%,28µM*,-1
NC(=O)c1ccc(-n2nnnc2SCC(=O)c2ccc(O)c(O)c2)cc1,2%,-15%,-22%,?,-2
Cc1ccc(CNC(=O)CCN2C(=O)COc3ccc(C)cc32)cc1,/,/,/,11%[76.3 µM],/
Oc1ccc(N2CCN(Cc3nc4ccccc4[nH]3)CC2)cc1,/,/,/,8.9µM*,/
COc1ccc(C(=O)/C=C(\C)Nc2ccc3c(c2)OCO3)cc1,-13%,0%,3%,35µM*,-2
